Data published in PubChem BioAssay (EPA / NIEHS).
The source made the active and inactive calls. Rule for the calls: active = hit-call score of the fitted dose curve at least 0.9, where 1 is the maximum; inactive = score below 0.9.

Target: Hepatocyte nuclear factor 3-beta (Homo sapiens) (UniProt Q9Y261)
Assay: ATG_FoxA2_CIS: Attagene CIS-FACTORIAL HepG2 Assay for human Forkhead box A2 (FOXA2) (AID 2282942)
Details: HepG2 cis-reporter transcription factor activity, 24 h; actives raise or lower the signal
Method: ATG_CIS is a cell-based, multiplexed-readout assay that uses HepG2, a human liver cell line, with measurements taken at 24 hours after chemical dosing in a 24-well plate.ATG_FoxA2_CIS is one of 52 assay component(s) measured or calculated from the ATG_CIS assay. It is designed to make measurements of mRNA induction, a form of inducible reporter, as detected with fluorescence intensity signals by Reverse transcription polymerase chain reaction (RT-PCR) and Capillary electrophoresis technology.Data from the assay component ATG_FoxA2_CIS was analyzed into 1 assay endpoint. This assay endpoint, ATG_FoxA2_CIS, was analyzed with bidirectional fitting relative to DMSO as the negative control and baseline of activity. Using a type of inducible reporter, measures of mRNA for gain or loss-of-signal activity can be used to understand the reporter gene at the transcription factor-level as they relate to the gene FOXA2. Furthermore, this assay endpoint can be referred to as a primary readout, because this assay has produced multiple assay endpoints where this one serves a reporter gene function. To generalize the intended target to other relatable targets, this assay endpoint is annotated to the dna binding intended target family, where the subfamily is forkhead box protein.
Human liver HepG2 cells are transiently transfected with multiple reporter transcription units (MRTUs) in 6-well plates using FuGene 6 reagent (Roche; 3 ml FuGene/1 mg DNA). The MRTU constructs are regulated by a cis-regulating element (promoter). […] A major difference between the CIS and TRANS system is that in CIS activities of endogenous TFs are measured, whereas the TRANS assay evaluates changes in activities of exogenous, chimeric NR-Gal4 proteins. […] At the end of 24 hour incubation, total RNA was isolated using TriZol reagent (Invitrogen). The isolated RNA is then reverse-transcribed using oligo(dT) primer and Mo-MLV reverse transcriptase (Invitrogen) with DNAse I (Ambion) treatment for 30 min. The one-tenth of the produced cDNA was amplified by PCR using Taq DNA polymerase (Invitrogen) and two reporter sequence-specific primers. The PCR products were fluorescently labeled by primer extension with 6-arboxyfluorescein (6-FAM) 5'-labeled reporter sequence-specific primer (2 min at 95 C, 20 s at 68 C and 10 min at 72 C) and these products were digested with 5U of HpaI (New England Biolabs) for 2h at 37 C. The fragments were purified using Qiaquick PCR columns (Qiagen), analyzed on an ABI 3130xL genetic analyzer (Applied Biosystems) with peak positions identified by using a set of X-rhodamine (ROX)-labeled MapMarker1000 molecular weight standards (BioVentures). The raw capillary electrophoresis data was processed using Attagraph software (Attagene).

Sequence of Hepatocyte nuclear factor 3-beta (Homo sapiens) (Q9Y261 whole entry, looked up): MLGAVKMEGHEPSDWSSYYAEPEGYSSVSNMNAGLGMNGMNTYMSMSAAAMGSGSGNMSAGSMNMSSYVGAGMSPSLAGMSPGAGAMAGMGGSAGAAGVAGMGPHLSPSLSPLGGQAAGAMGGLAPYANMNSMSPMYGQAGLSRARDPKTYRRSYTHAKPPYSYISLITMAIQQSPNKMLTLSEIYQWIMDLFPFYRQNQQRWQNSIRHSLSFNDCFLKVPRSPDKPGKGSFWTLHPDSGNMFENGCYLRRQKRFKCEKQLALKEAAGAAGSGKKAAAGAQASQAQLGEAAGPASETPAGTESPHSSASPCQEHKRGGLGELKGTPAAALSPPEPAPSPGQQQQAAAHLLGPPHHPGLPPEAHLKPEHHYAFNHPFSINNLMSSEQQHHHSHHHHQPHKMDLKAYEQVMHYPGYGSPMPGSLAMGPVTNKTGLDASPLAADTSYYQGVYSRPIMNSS

Question: Which outcome does the source give for `c1cc(N(CC2CO2)CC2CO2)ccc1OCC1CO1` (stereo not given) here?
Answer: The outcome was “inactive”.

Question: How did the outcome turn out when `O=c1c2ccccc2oc2ccccc12` was run?
Answer: The outcome was “inactive”.

Question: For `Cc1cccc(N)n1`, which outcome is on record?
Answer: The outcome was “inactive”.

Question: For `C[Si](C)O[Si](C)(C)O[Si](C)(C)O[Si](C)C`, which outcome is on record?
Answer: Its outcome is “inactive”.

Question: Which outcome does the source give for `CCCCC(CC)COCC1CO1` (stereo not given) here?
Answer: Its outcome is “inactive”.

Question: Which outcome does the source give for `CCCCCCCCCCC=CC#N` here?
Answer: The outcome was “inactive”.

Question: How did the outcome turn out when `CC(=O)OC(C)C` was run?
Answer: Its outcome is “inactive”.

Question: Which outcome does the source give for `O=C(C(Cl)Cl)N1CCOC12CCCCC2` here?
Answer: Its outcome is “inactive”.

Question: Which outcome does the source give for `CCCCCCCCCCOS(=O)(=O)O` here?
Answer: Its outcome is “inactive”.

Question: For `c1ccc(CCCc2ccncc2)cc1`, which outcome is on record?
Answer: Its outcome is “inactive”.

Question: How did the outcome turn out when `COCCOCCOCCOCCOC` was run?
Answer: The outcome was “inactive”.

Question: For `CC(CC=O)CCCC(C)(C)O` (stereo not given), which outcome is on record?
Answer: Its outcome is “inactive”.

Question: With `CC(C)C(=O)C(C)C` as the molecule, how does the outcome read?
Answer: Its outcome is “inactive”.

Question: For `O=C1CCCC1`, which outcome is on record?
Answer: Its outcome is “inactive”.

Question: Which outcome does the source give for `CC(C)=CCC[C@H](C)CCO` here?
Answer: Its outcome is “inactive”.

Question: `N#[N+]c1ccc2c(S(=O)(=O)[O-])cccc2c1O` was tested. Which outcome did it give?
Answer: Its outcome is “inactive”.

Question: With `[Cl][Nd]([Cl])[Cl]` as the molecule, how does the outcome read?
Answer: The outcome was “inactive”.

Question: `CCC(CC)C(=O)O` was tested. Which outcome did it give?
Answer: Its outcome is “inactive”.

Question: For `CC(=O)Nc1ccc2c(c1)Cc1cc(NC(C)=O)ccc1-2`, which outcome is on record?
Answer: The outcome was “inactive”.

Question: With `CC(=O)C=CC1C(C)=CCC(C)C1(C)C` (stereo not given) as the molecule, how does the outcome read?
Answer: Its outcome is “inactive”.

Question: With `Cc1ccc(N/N=c2\c(=O)cc/c(=N/Nc3ccc(S(=O)(=O)O)cc3)c2=O)c(C)c1` as the molecule, how does the outcome read?
Answer: The outcome was “inactive”.

Question: How did the outcome turn out when `CC(=O)Oc1ccc(C(C)=O)cc1` was run?
Answer: The outcome was “inactive”.

Question: With `N#CCc1ccc(Cl)cc1Cl` as the molecule, how does the outcome read?
Answer: The outcome was “inactive”.

Question: Which outcome does the source give for `Nc1ccc(N=Nc2ccccc2)c(N)n1` here?
Answer: The outcome was “inactive”.

Question: With `COC(F)(F)C(F)(C(F)(F)F)C(F)(F)F` as the molecule, how does the outcome read?
Answer: The outcome was “inactive”.

Question: `N=c1ccn2c(n1)O[C@H]1[C@H](O)[C@@H](CO)O[C@H]12` was tested. Which outcome did it give?
Answer: The outcome was “inactive”.

Question: Which outcome does the source give for `O=C1C=CC(=O)O1` here?
Answer: The outcome was “inactive”.

Question: Which outcome does the source give for `O=C(O)CCCC[C@@H]1SC[C@@H]2NC(=O)N[C@@H]21` here?
Answer: The outcome was “inactive”.

Question: `O=c1[nH]c(=O)c2[nH]c(=O)[nH]c2[nH]1` was tested. Which outcome did it give?
Answer: The outcome was “inactive”.

Question: For `COC(=O)/C=C/C(C)=C\C=C\C(C)=C\C=C\C=C(C)\C=C\C=C(C)\C=C\C(=O)O`, which outcome is on record?
Answer: Its outcome is “inactive”.

Question: With `Cc1ccc(C(C)c2ccc(C)c(C)c2)cc1C` as the molecule, how does the outcome read?
Answer: Its outcome is “inactive”.

Question: Which outcome does the source give for `Cc1ccc(OC(=O)CC(C)C)cc1` here?
Answer: The outcome was “inactive”.

Question: Which outcome does the source give for `c1ccc(-c2ccccn2)nc1` here?
Answer: Its outcome is “inactive”.

Question: For `CC1OC1C1CCC2(C)OC2C1` (stereo not given), which outcome is on record?
Answer: The outcome was “inactive”.

Question: With `Cc1ccc(N)c([N+](=O)[O-])c1` as the molecule, how does the outcome read?
Answer: Its outcome is “inactive”.

Question: For `N[C@H]1C(O)O[C@H](CO)[C@H](O)[C@@H]1O` (stereo not given in full), which outcome is on record?
Answer: The outcome was “inactive”.

Question: With `O=[N+]([O-])C1(Br)COCOC1` as the molecule, how does the outcome read?
Answer: Its outcome is “inactive”.

Question: `O=S(=O)(O)c1cc(S(=O)(=O)O)c2ccc3c(S(=O)(=O)O)cc(S(=O)(=O)O)c4ccc1c2c43` was tested. Which outcome did it give?
Answer: Its outcome is “inactive”.

Question: With `CCCCCCC(O)CO` (stereo not given) as the molecule, how does the outcome read?
Answer: Its outcome is “inactive”.

Question: `C=CC(=O)OCCOC1C2CCC1C1CC=CC12` (stereo not given) was tested. Which outcome did it give?
Answer: The outcome was “inactive”.
